Among the data in PubChem BioAssay are composite z-score and z-score values, retold here.

Active and inactive are the calls of the source. Unless noted, no rule for the calls is given here.

Assay [1] concerns Wnt5a (protein binding on small-molecule microarray). Briefly: small molecules binding Wnt5a protein – biophysical, small-molecule microarray, 635/667 nm fluorescence, primary screen (AID 1142).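 Also: fluorescence read at 667 nm with signal to noise per printed feature.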 Particulars: 635 nm fluorescence, higher = more signal.
Assay [2] can be described thus: ATP-based viability of Huh7 replicon cells – cell-based, CellTiter-Glo luminescence, basal, 48 h, cytotoxicity control for HCV replication inhibitor project, primary screen (AID 1143).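 Also: Huh7 hepatoma cells carrying a hepatitis C replication reporter with no stimulus; test concentration not given here.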 Particulars: higher = more signal, called active from +8 up or from −8 down. On the technique in general: Replicon systems follow genome replication, usually without infectious particles.

Assay [3] can be described thus: Pseudomonas biofilm growth suppression – PAO1 strain, BacTiter-Glo luminescence, LB-PBS, primary screen (AID 1144). The settings on record: P. aeruginosa PAO1 biofilm, 12 h, higher = more signal.
Assay [4] is described as follows: basal CRE-LacZ reporter activity in PC12 – cell-based, unstimulated, primary screen (AID 1145). The settings on record: no forskolin, luminescence, 4.5 h, higher = more signal, called active from +8 up or from −8 down.
A short description of assay [5]: forskolin-driven CRE-LacZ activity in PC12 – cell-based, CRE-LacZ reporter, forskolin-stimulated, primary screen (AID 1146).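 Also: PC12 cells with 6xCRE LacZ reporter stimulated by forskolin 10 µM; beta-galactosidase reporter signal reflecting CREB driven transcription.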 The settings on record: luminescence, 4.5 h, higher = more signal, called active from +8 up or from −8 down.
Assay [6] concerns the target Streptavidin (Streptomyces avidinii) (UniProt P22629). Briefly: compounds binding control protein streptavidin – biophysical, small-molecule microarray, 635/667 nm fluorescence, artefact control for SMM compound annotation, primary screen (AID 1147).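 Also: signal reflects streptavidin binding to arrayed compounds as a control protein.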 Particulars: higher = more signal.
Assay [7] can be described thus: probe aInhba binding on compound microarray – biochemical, small-molecule microarray, 635/667 nm fluorescence, primary screen (AID 1148).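 Also: score merges 667nm spot fluorescence with signal-to-noise for antibody binding to printed compounds.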 Particulars: higher = more signal.
For assay [8], the target named is Torsin-1A (Homo sapiens) (UniProt O14656). Briefly: TOR1A wild-type binding on microarray – cell lysate, small-molecule microarray, lysate, 635/667 nm, primary screen (AID 1149). Particulars: COS7 hTOR1A-WT lysate, 635 nm fluorescence, higher = more signal.
For assay [9] the target is unchanged. The assay can be described thus: torsin A mutant lysate binding on microarrays – cell lysate, small-molecule microarray, COS7 lysate, 635/667 nm fluorescence, primary screen (AID 1150).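 Also: score pools 667 nm emission and signal to noise measuring lysate protein binding.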 Particulars: COS7 hTOR1A mutant lysate, 635 nm fluorescence, higher = more signal.
Assay [10] deals with Sonic hedgehog protein (Shh). The assay can be described thus: Sonic hedgehog microarray binding compounds – biochemical, small-molecule microarray, 635/667 nm fluorescence, primary screen (AID 1151).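 Also: Shh protein binding to compounds spotted on small-molecule microarray slides; score combines spot fluorescence intensity with signal-to-noise across triplicate slides.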 Particulars: 635 nm fluorescence, higher = more signal.
Assay [11] is described as follows: optical density shifts of acrAB sulA E. coli – strain DRC41, OD650, 48 h, E. coli filamentation inducer project, primary screen (AID 1152).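 Also: E. coli MC1000 strain DRC41 lacking acrAB efflux pump and sulA.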 The settings on record: higher = more signal, called active from +8 up or from −8 down.
The nature of assay [12]: probe aLefty1 binding on compound microarray – biochemical, small-molecule microarray, 635/667 nm fluorescence, primary screen (AID 1153).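 Also: score merges spot fluorescence with signal-to-noise ratio from the scanned slide images.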 The settings on record: higher = more signal.
Assay [13] can be described thus: plasmodial surface anion channel blockers, osmotic lysis – cell-based, P. falciparum Indochina, OD700, 1 h, primary screen (AID 1154). Particulars: P. falciparum Indochina infected RBC osmotic lysis, higher = more signal, called active from +8 up or from −8 down.
The nature of assay [14]: plasmodial surface anion channel blockers, osmotic lysis – cell-based, P. falciparum Indochina, OD700, 2 h, primary screen (AID 1155).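 Also: lysis reports solute entry through the parasite surface anion channel PSAC.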 The settings on record: P. falciparum Indochina infected erythrocytes, higher = more signal, called active from +8 up or from −8 down.
Assay [15] can be described thus: changes in parasitized red cell lysis, either direction – P. falciparum Indochina, OD700, 3 h, PSAC antagonist project, primary screen (AID 1156). Particulars: P. falciparum-infected erythrocytes, osmotic lysis, higher = more signal, called active from +8 up or from −8 down.
The nature of assay [16]: plasmodial surface anion channel blockers, osmotic lysis – cell-based, P. falciparum Indochina, OD700, 18 h, primary screen (AID 1157). Particulars: P. falciparum Indochina infected erythrocytes, osmotic lysis OD700, 18 h; higher = more signal, called active from +8 up or from −8 down.
A short description of assay [17]: S6 kinase pathway phospho-S6 level changes – cell-based, A549, cytoblot, luminescence, serum-stimulated, primary screen (AID 1158).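 Also: serum-stimulated A549 lung adenocarcinoma cells; signal is phosphorylated S6 detected by cytoblot immunostaining with HRP secondary.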 The settings on record: 5 h, higher = more signal.
Assay [18] has as its target NADPH oxidase 2 (Homo sapiens) (UniProt P04839). Briefly: compounds shifting NOX2 Amplex Red fluorescence – cell-based, HEK293-NOX2, PMA-stimulated, NOX inhibitor project, primary screen (AID 1159). Also: test concentration not given here. The settings on record: 45 min, higher = more signal, called active from +8 up or from −8 down.
In assay [19] the target is NADPH oxidase 4 (Homo sapiens) (UniProt Q9NPH5). The assay can be described thus: compounds shifting NOX4 Amplex Red fluorescence – cell-based, HEK293-NOX4, tetracycline-induced, NOX inhibitor project, primary screen (AID 1160). The settings on record: HEK293-NOX4, Amplex Red H2O2 fluorescence, 45 min; higher = more signal, called active from +8 up or from −8 down.
For assay [20], the target named is NADPH oxidase 5 (Homo sapiens) (UniProt Q96PH1). The assay can be described thus: compounds shifting NOX5 Amplex Red fluorescence – cell-based, HEK293-NOX5, NOX inhibitor project, primary screen (AID 1161). Particulars: HEK293-NOX5, ionomycin, 45 min, higher = more signal.
NADPH oxidase 5 (Homo sapiens), sequence (Q96PH1 whole entry, looked up): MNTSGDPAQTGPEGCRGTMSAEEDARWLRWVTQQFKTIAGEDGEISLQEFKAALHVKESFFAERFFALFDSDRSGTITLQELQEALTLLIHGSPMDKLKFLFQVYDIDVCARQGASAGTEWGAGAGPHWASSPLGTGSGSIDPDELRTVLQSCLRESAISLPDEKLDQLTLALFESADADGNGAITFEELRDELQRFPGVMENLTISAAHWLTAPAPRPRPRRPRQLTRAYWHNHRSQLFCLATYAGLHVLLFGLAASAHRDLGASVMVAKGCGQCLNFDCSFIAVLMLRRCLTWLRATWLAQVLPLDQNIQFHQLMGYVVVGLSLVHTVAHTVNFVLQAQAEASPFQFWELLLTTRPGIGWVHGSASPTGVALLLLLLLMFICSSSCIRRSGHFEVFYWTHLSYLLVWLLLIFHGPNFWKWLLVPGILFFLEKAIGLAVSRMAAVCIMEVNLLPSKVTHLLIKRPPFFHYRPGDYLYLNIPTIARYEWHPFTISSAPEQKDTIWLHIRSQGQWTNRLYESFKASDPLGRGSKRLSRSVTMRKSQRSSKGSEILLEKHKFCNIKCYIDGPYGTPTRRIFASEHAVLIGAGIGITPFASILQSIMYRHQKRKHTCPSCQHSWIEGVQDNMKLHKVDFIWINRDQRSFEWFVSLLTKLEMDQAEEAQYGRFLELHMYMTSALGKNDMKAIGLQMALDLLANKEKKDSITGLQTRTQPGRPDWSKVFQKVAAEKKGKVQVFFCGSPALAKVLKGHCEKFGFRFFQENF

Torsin-1A (Homo sapiens), sequence (O14656 whole entry, looked up): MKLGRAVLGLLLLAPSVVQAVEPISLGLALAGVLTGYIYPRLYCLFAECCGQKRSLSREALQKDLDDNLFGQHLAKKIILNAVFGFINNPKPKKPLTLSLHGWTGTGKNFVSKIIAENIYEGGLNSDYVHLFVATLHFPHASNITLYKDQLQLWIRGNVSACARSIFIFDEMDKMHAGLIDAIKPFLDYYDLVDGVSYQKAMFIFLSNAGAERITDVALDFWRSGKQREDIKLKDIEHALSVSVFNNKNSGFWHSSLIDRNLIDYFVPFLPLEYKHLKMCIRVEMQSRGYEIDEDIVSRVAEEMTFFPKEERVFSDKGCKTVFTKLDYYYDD
Streptavidin (Streptomyces avidinii), sequence (P22629 whole entry, looked up): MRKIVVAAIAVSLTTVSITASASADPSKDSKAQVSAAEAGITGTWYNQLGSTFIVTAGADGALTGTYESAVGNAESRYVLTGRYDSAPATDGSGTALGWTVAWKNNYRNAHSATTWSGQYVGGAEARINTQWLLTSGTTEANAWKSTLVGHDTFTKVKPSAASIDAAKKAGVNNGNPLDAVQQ
NADPH oxidase 4 (Homo sapiens), sequence (Q9NPH5 whole entry, looked up): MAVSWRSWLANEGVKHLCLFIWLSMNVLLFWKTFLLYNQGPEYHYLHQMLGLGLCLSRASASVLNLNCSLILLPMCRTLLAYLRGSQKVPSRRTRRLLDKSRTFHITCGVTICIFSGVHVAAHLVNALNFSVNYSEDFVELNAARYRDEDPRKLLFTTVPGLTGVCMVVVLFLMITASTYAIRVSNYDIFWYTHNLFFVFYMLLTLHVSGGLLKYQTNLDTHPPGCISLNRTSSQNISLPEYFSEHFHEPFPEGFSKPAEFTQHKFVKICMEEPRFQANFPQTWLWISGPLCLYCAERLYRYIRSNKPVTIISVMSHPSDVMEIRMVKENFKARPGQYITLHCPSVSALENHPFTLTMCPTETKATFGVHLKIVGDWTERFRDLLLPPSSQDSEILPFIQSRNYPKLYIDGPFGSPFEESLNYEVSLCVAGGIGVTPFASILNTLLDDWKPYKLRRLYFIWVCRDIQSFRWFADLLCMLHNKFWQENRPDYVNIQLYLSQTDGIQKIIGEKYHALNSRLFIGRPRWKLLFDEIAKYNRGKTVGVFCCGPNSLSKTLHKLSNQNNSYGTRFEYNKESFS
NADPH oxidase 2 (Homo sapiens), sequence (P04839 whole entry, looked up): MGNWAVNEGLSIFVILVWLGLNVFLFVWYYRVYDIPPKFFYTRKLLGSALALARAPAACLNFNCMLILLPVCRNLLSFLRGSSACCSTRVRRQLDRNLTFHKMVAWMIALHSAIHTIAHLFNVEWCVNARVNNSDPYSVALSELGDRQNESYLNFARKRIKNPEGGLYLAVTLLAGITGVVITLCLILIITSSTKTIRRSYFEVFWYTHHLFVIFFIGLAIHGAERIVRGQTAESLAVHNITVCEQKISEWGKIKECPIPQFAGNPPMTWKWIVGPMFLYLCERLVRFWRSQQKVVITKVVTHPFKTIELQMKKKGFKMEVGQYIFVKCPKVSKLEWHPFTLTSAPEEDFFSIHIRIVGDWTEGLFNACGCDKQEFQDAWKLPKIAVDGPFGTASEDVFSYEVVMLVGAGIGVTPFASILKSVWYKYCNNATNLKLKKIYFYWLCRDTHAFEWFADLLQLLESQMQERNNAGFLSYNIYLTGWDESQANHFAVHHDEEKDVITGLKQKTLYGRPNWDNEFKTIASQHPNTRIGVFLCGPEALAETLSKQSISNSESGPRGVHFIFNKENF

Regarding `CC(=O)OC[C@H]1O[C@@H](ON=C(C)C)[C@H](OC(C)=O)[C@@H](OC(C)=O)[C@@H]1OC(C)=O`, the composite z-score in assay [1] is 0.47; in assay [6], -1.26; in assay [7], -0.0695; with Torsin-1A (Homo sapiens) [8], 0.456; with Torsin-1A (Homo sapiens) [9], 0.188; in assay [10], -0.856. Further, the composite z-score in assay [12] is 0.145. Further, the z-score in [2] was 0.238 (inactive); in assay [3], -0.291 (inactive); in [4], 0.499 (inactive); in [5], 0.101 (inactive); in [11] it was -1.83 (inactive); in assay [13], 0.421 (inactive). Besides, the z-score in [14] is 1.12 (inactive); in [15] it was 0.638 (inactive); in [16] it was 0.539 (inactive); in [17], 0.152; in assay [18], 1.27 (inactive); in assay [19], 0.378 (inactive). The z-score in assay [20] was -0.611.
Turning to `C[C@@H]1CC[C@H]2C(=O)O[C@@H](COc3ccc(C(C)(C)C)cc3)CN2[C@H]1c1ccc(Br)cc1`, the composite z-score in assay [1] was 0.0114; in [6], 0.0826; in assay [7], -0.0523; in the assay with Torsin-1A (Homo sapiens) [8], 0.159; with Torsin-1A (Homo sapiens) [9] it was -0.0416; in [10] it was 0.526. In [12], this compound came in with a composite z-score of -0.103. The z-score in assay [2] was -0.0293 (inactive); in assay [3], 0.0807 (inactive); in [4], 0.345 (inactive); in assay [5] it was 0.213 (inactive); in assay [11] it was -0.113 (inactive); in assay [13], 1.25 (inactive). Besides, the z-score in [14] is 0.937 (inactive); in [15] it was -0.897 (inactive); in assay [16] it was 0.588 (inactive); in [17] it was -0.261; in assay [18] it was -0.271 (inactive); in [19], 0.562 (inactive). Besides, in assay [20], the z-score is 0.257.
Consider `CCOC(=O)CCN1C(=O)[C@H]2[C@H]3[C@H](O)[C@H](O)CC(=NO[C@@H]4O[C@H](CO)[C@@H](O)[C@H](O)[C@H]4O)[C@@H]3CC[C@H]2C1=O`, for which the composite z-score in assay [1] stood at 0.231; in assay [6] it was 0.036; in assay [7], 0.0173; in the assay with Torsin-1A (Homo sapiens) [8], 1.87; with Torsin-1A (Homo sapiens) [9], 1.12; in assay [10] it was 1.62. This compound also gave a composite z-score in [12] of 0.121. Further, the z-score in assay [2] was -0.784 (inactive); in assay [3], 1.24 (inactive); in assay [4], -0.748 (inactive); in [5] it was 1.17 (inactive); in assay [11], 0.998 (inactive); in [13], 3.62 (inactive). Besides, the z-score was 0.155 (inactive) in assay [14]; 1.31 (inactive) in [15]; 0.82 (inactive) in [16]; -0.235 in [17]; -2.95 (inactive) in [18]; 0.332 (inactive) in assay [19]. For the same compound, the z-score in assay [20] was -2.16.
Consider `CCOC(=O)NN=C1C[C@@H](O)[C@@H](O)[C@@H]2[C@@H]3C(=O)N(C[C@@H]4CCCO4)C(=O)[C@@H]3CC[C@H]12`, for which the composite z-score was 0.0534 in assay [1]; -0.319 in assay [6]; -0.004 in assay [7]; 0.715 with Torsin-1A (Homo sapiens) [8]; 0.577 with Torsin-1A (Homo sapiens) [9]; 0.225 in assay [10]. In assay [12], this compound yielded a composite z-score of -0.147. Further, the z-score in assay [2] is 0.587 (inactive); in assay [3] it was -0.973 (inactive); in [4], -0.926 (inactive); in assay [5] it was -0.0875 (inactive); in assay [11] it was 0.138 (inactive); in assay [13] it was -0.133 (inactive). Besides, the z-score is -0.121 (inactive) in [14]; -0.497 (inactive) in assay [15]; -0.235 (inactive) in [16]; 0.0411 in assay [17]; 0.192 (inactive) in assay [18]; 0.433 (inactive) in [19]. Further, the z-score in assay [20] is -0.468.
